Measurements from ChEMBL document CHEMBL3988442, “University of Dundee, Small-Polar-MMV Screening Library” (2021).
The whole screen tested about 85,000 compounds, of which about 440 (0.52%) showed an effect of 50% or more. The entries come from a sample that favours strong results as a whole.

Assay: In vitro enzyme assay to detect hydrolysis of chlorophenol red-beta-D-[…] directly proportional to the number of Toxoplasma stably expressing beta-galactosidase
Format: functional, organism-based, Toxoplasma gondii
Parameters: scale not given: in the data most compounds retested in dose-response had high values

Row | SMILES | Percent Effect (50 µM) | Percent Effect (10 µM)
1 | CC(=O)NCCCc1nc2ccccc2n1C | -0.2926% | 
2 | COCc1ccc(C(=O)N2CCC(Oc3ccccc3)(C(=O)O)CC2)o1 |  | 0.5821%
3 | COc1ccc(C)cc1NC(=O)Cn1ccnc1 | 17.12% | 
4 | CCC(NC(=O)c1cc(N)[nH]n1)c1nc(C)c[nH]1 (stereo unspecified) | 4.795% | 
5 | Cc1c(NC(=O)c2ccc(Br)cc2)c(C(=O)N(C)C)nn1C |  | 46.94%
6 | O=C(NCCN1CCCC1)Nc1cccc2cn[nH]c12 | -2.677% | 
7 | Cc1ccc(CN2CCOC(CCO)C2)c(F)c1 (stereo unspecified) | 1.605% | 
8 | N#Cc1ccc(C(=O)NCCCc2csc(N)n2)cn1 | 3.81% | 
9 | Cc1cc(NC(=O)NCCN2CCC(C)CC2)n(C)n1 | -15.44% | 
10 | O=C(c1cc(Cl)ccc1O)N1CCOCC1 | 6.297% | 
11 | CC(C)CCN1CCN(C(=O)c2nccnc2N)CC1 | 0.2706% | 
12 | CCN(CC)CCNC(=O)c1ccc(-n2ccc3ccccc32)s1 |  | 63.07%
13 | Cc1ccc(CNC(=O)C2CCCCC(=O)N2)o1 (stereo unspecified) | 50.04% | 
14 | CCN(Cc1nonc1C)C(=O)Cn1nc(C(F)(F)F)cc1C |  | 32.79%
15 | CC(C)(NC(=O)c1ccc(-c2ccc(F)cc2)s1)C(N)=O |  | 16.31%
16 | CC(C)S(=O)(=O)N(C)C(=O)c1cc(Br)c2c(c1)OCO2 | 10.61% | 
17 | CC(C(=O)Nc1nccs1)N1CCc2nn(C)c(=O)cc2C1 (stereo unspecified) |  | 7.43%
18 | CCSc1cc(CN)ccn1 | -10.09% | 
19 | Cc1noc(C)c1S(=O)(=O)N(C)Cc1ccoc1 | -13.17% | 
20 | Cc1ccc(CN(CCCn2ccnc2)Cc2ccccc2O)s1.O=C(O)CC(O)(CC(=O)O)C(=O)O |  | -8.716%
21 | CC(Nc1ccc(C#N)cn1)c1ccc2c(c1)OCO2 (stereo unspecified) | 3.939% | 

Row | SMILES | Percent Effect (50 µM) | Percent Effect (10 µM)
22 | Cc1cc(C(=O)N2CCN(c3nc4c(C)cccc4s3)CC2)no1 |  | 11.62%
23 | OCCNc1nccc(-c2c[nH]nc2-c2cccnc2)n1 |  | -8.104%
24 | Cc1cc(C(=O)NCc2c(C)nn(C)c2C)nc(N2CCOCC2)n1 |  | 20.1%
25 | CSCCCN1CCN(C(=O)c2ccc[nH]2)CC1 | -8.697% | 
26 | Cc1nc(N2C[C@@H](CN3CCCCC3)[C@@H](CO)C2)c2sccc2n1 |  | -8.225%
27 | CCCNC(=O)CCn1nc(C)cc1C | 59.42% | 
28 | CCOc1ncccc1C(=O)NCC(C)N1CCCC1 (stereo unspecified) | 52.4% | 
29 | COC(=O)Nc1nc2c(s1)CN(C(=O)NCc1cccs1)CC2 |  | 1.645%
30 | CC(C)c1nccc(C2(c3ccccc3Cl)CCNCC2)n1 |  | 24.49%
31 | CC(C)(C)OC(=O)NCC1CC(N)C1 (stereo unspecified) | 6.843% | 
32 | Cc1cccc(C(=O)N2C[C@@H](OCc3ccncc3)[C@@H]3OCCC[C@@H]32)n1.O=C(O)C(F)(F)F.O=C(O)C(F)(F)F |  | -3.452%
33 | NCc1cnn(-c2ccc(F)cc2)c1 | 4.484% | 
34 | NC1CCCN(Cc2ccccc2)C1=O (stereo unspecified) | 3.99% | 
35 | CCO[C@H]1CN(C)C[C@@H]1NC(=O)c1cnc(CC)nc1 | 7.652% | 
36 | CC(=O)Nc1cc(S(=O)(=O)NCCN(C)C)ccc1C | 12.19% | 
37 | CN(Cc1ccco1)C(=O)Nc1ccc(N(C)C)nc1 | 24.04% | 
38 | CCC(=O)NC1CCCc2nc(N(C)C)ncc21 (stereo unspecified) | 69.08% | 
39 | OCc1nncn1-c1ccccc1 | 12.09% | 
40 | COc1ccc(C(=O)Nc2c(C(=O)N(C)C)nn(C)c2C)cc1 |  | 52.86%
41 | CCc1nc2ccccc2c(=O)n1CC1(O)CCN(C(=O)COC)CC1.Cl |  | 54.94%
42 | CCN(Cc1nonc1C)C(=O)c1cc(C(F)(F)F)nn1C |  | 29.16%

Row | SMILES | Percent Effect (50 µM) | Percent Effect (10 µM)
43 | OCC1(O)CCN(Cc2cc3ccccc3s2)C1 (stereo unspecified) | 15.65% | 
44 | CC(C)NC(=O)Nc1nc2c(s1)CN(C(=O)NCc1cccs1)CC2 |  | 56.34%
45 | C[C@@H]1CN(C2CCN(c3ccccc3F)CC2)CC[C@]1(C)O |  | 72.85%
46 | Cc1[nH]c2ccccc2c1-c1ccnc(N[C@H](CO)CC(C)C)n1 |  | 53.1%
47 | O=C(c1ccc(Br)cn1)N1CCC(n2ccnn2)CC1 | 0.6699% | 
48 | N#CCCNC(=O)CN1CCCC1 | 96.45% | 
49 | CCC(N)c1cnn(CC)c1 (stereo unspecified) | -19.44% | 
50 | COc1ccc(CSc2nnc(N)[nH]2)c(Cl)c1 | 2.455% | 
51 | O=C(NCC1CCOC1)c1ccoc1C(F)(F)F (stereo unspecified) | -4.875% | 
52 | O=C(CNc1ccc(Br)cc1)NCc1ncc[nH]1 | 5.475% | 
53 | O=C(NC1CCCSC1)N[C@H](CO)Cc1ccccc1 (stereo partly specified) | 1.879% | 
54 | CC(N)c1nnc2ccccn12 (stereo unspecified) | 17.22% | 
55 | O=S(=O)(c1ccc2c(c1)CCCN2)N1CCCC1 | 5.041% | 
56 | c1cnc(-c2nn3c(CN4CCOCC4)nnc3s2)cn1 |  | 68.89%
57 | Cc1nc(N2CCN(C(=O)c3ccccn3)CC2)c2c(n1)c(C)nn2C |  | 25.12%
58 | CC(Cn1ccnc1)NC(=O)NCc1ccc2c(c1)OCCO2 (stereo unspecified) |  | -19.42%
59 | OCCNc1nccc(-c2c[nH]nc2-c2ccncc2)n1 |  | -1.451%
60 | OC[C@H]1CCCN1c1nccc(-c2cncnc2C2CCCCC2)n1 |  | 29.63%
61 | Fc1ccc(CN2CCCC2Cn2cncn2)c2ncccc12 (stereo unspecified) |  | -4.806%
